Activity calls are given as the source filed them. The calls were made as follows: active = hit-call score of the fitted dose curve at least 0.9, where 1 is the maximum; inactive = score below 0.9.

In general, AC50 refers to the midpoint of the concentration-response curve, whichever way the signal moves.

Muscarinic acetylcholine receptor M1 (Homo sapiens), sequence (P11229 whole entry, looked up): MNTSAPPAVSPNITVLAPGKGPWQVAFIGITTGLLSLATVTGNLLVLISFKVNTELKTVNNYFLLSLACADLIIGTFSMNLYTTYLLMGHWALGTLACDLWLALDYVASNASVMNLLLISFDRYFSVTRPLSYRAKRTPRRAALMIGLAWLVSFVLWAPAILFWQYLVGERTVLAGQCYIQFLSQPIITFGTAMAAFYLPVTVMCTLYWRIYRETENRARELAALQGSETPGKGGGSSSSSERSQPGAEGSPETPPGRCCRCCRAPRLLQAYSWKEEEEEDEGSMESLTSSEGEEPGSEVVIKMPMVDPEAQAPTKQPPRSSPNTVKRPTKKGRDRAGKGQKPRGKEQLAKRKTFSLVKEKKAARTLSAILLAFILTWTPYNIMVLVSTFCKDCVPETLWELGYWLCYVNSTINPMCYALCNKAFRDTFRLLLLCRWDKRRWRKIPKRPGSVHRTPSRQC

In the assay the target is Muscarinic acetylcholine receptor M1 (Homo sapiens) (UniProt P11229). Briefly: ERF_FR_GPCR_hCHRM1: Eurofins (ERF) G Protein-Coupled Receptor (GPCR) Radioligand Binding LeadHunter Assay for human Muscarinic Acetylcholine Receptor M1 Antagonism, conducted at France lab site. Here is the method:
ERF_FR_GPCR_hCHRM1 is a biochemical, single-readout assay that uses extracted gene-proteins in a cell-free assay. Measurements were taken 1 hour after chemical dosing in a 96-well plate. See M1 Human Acetylcholine (Muscarinic) GPCR Binding (Antagonist Radioligand) Assay, Cerep.ERF_FR_GPCR_hCHRM1 is an assay component calculated from the ERF_FR_GPCR_hCHRM1 assay. It is designed to measure radioligand binding using a type of binding reporter as detected by scintillation counting with radiometry technology.Data from the assay component ERF_FR_GPCR_hCHRM1 was analyzed at the assay endpoint, ERF_FR_GPCR_hCHRM1, in the positive analysis fitting direction relative to DMSO as the negative control and baseline of activity. Using a type of binding reporter, loss-of-signal activity can be used to understand changes in binding as they relate to gene CHRM1. To generalize the intended target to other relatable targets, this assay endpoint is annotated to the gpcr intended target family, where the subfamily is acetylcholine (Muscarinic).
Human cells are incubated for 60 minutes at room temprature with [3H]pirenzepine ligand (2 nM) and pirenzepine as control inhibitor.Test Sample Requirements: Minimum for 1) Screen: 60 ul of 10 mM stock -OR- 1 mg (pre-weighed) for 10 uM final testing. 2) Dose Response: 90 ul of 10 mM stock -OR- 1 mg (pre-weighed) for a top concentration at 10 uM.
As to `O=C(/C=C/c1ccc(O)cc1)CC(=O)/C=C/c1ccc(O)cc1`, the AC50 is 5 µM (active).

Source of the values: PubChem BioAssay AID2284153 (EPA ToxCast).
